Reference: PubChem BioAssay
A number with no mark means an inactive call. For some of these results: Entries with a potency or affinity are not part of this list. Calls of active or inactive are those of the source. Unless noted, how the calls were made is not given here.

How the values were obtained:
[1] = antimalarial activity against Dd2 strain (AID 2302;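 active means growth inhibition above 50% at the single 2 µM test dose, taken to imply half-maximal potency below 2 µM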;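 further: 0% = DMSO untreated growth and 100% = chloroquine plus artemisinin killed control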); conditions: P. falciparum Dd2 in RBCs, LDH growth readout, 72 h; at 2 µM; stronger effect = higher value
[2] = human hepatoma cell viability loss – ATP luminescence, cytotoxicity control for P. falciparum antimalarial project, primary screen (AID 2303;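 active means inhibition above 50%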;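 further: 0% = DMSO wells and 100% = digitonin-killed cells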); conditions: HepG2 viability, 24-48 h, at 10 µM, stronger effect = higher value
[3] = target: L-lactate dehydrogenase (Plasmodium falciparum (isolate CDC / Honduras)) (UniProt Q27743); experiment: PfLDH activity inhibition – cell lysate, 3D7 strain, counter-screen for P. falciparum growth inhibition project (AID 2304);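 further: 0% = vehicle and 100% = reference inhibitor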; conditions: P. falciparum 3D7 crude extract, LDH APAD/NBT absorbance; at 2 µM; stronger effect = higher value
Chain of L-lactate dehydrogenase (Plasmodium falciparum (isolate CDC / Honduras)) (Q27743 whole entry, looked up): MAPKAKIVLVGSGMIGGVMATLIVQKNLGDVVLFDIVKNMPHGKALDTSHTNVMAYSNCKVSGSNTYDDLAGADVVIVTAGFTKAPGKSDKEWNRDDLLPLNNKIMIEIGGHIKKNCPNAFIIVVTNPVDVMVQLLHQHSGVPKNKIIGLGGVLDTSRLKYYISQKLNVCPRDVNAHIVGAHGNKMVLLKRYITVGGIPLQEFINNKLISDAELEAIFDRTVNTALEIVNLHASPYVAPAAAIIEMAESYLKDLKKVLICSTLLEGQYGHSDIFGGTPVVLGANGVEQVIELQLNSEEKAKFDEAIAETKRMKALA

[4] = inhibition of 3D7 malaria parasite growth – strain 3D7 (AID 2306);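 further: 0% = DMSO wells and 100% = chloroquine plus artemisinin control wells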; conditions: P. falciparum 3D7 erythrocytic growth, LDH absorbance, 72 h; at 2 µM; stronger effect = higher value
[5] = target: Calcium-dependent protein kinase 1 (Plasmodium falciparum (isolate 3D7)) (UniProt P62344); experiment: PfCDPK1 kinase inhibitors, biochemical, TCAMS library (AID 1159585; cut-off not given, nearly all actives have IC50 up to about 0.98 µM;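 further: inhibitors leave more ATP so luminescence rises with inhibition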); conditions: recombinant PfCDPK1, Kinase-Glo ATP depletion luminescence
Chain of Calcium-dependent protein kinase 1 (Plasmodium falciparum (isolate 3D7)) (P62344 whole entry, looked up): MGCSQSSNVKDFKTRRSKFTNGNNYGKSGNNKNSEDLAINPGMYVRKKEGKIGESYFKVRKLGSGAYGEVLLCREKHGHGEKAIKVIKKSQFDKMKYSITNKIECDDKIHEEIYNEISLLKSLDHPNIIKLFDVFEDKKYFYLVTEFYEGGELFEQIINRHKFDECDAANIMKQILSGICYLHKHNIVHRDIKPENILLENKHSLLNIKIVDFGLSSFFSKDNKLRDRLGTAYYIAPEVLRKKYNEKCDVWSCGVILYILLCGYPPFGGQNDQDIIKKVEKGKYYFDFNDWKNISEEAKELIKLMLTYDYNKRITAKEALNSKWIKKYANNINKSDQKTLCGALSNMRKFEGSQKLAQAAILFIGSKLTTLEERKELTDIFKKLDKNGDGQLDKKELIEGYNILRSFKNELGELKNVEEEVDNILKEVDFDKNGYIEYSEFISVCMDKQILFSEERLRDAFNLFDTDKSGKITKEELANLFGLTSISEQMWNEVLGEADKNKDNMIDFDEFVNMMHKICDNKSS

[6] = target: Plasmodium falciparum protein kinase 6 (PK6, PF3D7_1337100) (UniProt Q8IDW1); experiment: PfPK6 kinase inhibitors, biochemical, TCAMS library (AID 1159586); conditions: recombinant PfPK6, Kinase-Glo ATP depletion luminescence
Chain of Plasmodium falciparum protein kinase 6 (PK6, PF3D7_1337100) (Q8IDW1 1-305): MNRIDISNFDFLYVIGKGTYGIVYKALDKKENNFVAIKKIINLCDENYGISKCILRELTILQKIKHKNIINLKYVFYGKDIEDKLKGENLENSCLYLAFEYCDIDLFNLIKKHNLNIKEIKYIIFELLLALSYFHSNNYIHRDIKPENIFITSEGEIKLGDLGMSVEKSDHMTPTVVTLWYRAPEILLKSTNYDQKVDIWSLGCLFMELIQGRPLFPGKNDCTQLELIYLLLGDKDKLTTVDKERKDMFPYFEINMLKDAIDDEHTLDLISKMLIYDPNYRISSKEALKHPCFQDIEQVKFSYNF

[7] = target: Protein kinase 7 (PK7), Plasmodium falciparum 3D7 (PF3D7_0213400) (UniProt Q7YTF7); experiment: inhibition of Plasmodium PK7 catalytic activity – biochemical, TCAMS antimalarial set, Kinase-Glo luminescence (AID 1159587); conditions: recombinant PfPK7, Kinase-Glo ATP depletion luminescence
Chain of Protein kinase 7 (PK7), Plasmodium falciparum 3D7 (PF3D7_0213400) (Q7YTF7 1-343): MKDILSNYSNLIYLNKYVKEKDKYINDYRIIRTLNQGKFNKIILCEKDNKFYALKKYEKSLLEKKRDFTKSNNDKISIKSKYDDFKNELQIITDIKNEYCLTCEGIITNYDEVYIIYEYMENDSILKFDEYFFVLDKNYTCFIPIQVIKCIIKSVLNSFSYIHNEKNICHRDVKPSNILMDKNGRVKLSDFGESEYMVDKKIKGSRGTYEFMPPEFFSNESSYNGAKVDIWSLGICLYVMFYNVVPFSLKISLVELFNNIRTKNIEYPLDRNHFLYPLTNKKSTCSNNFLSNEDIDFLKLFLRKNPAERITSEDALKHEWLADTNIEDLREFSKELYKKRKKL

[8] = target: Calcium-dependent protein kinase 4 (Plasmodium falciparum (isolate 3D7)) (UniProt Q8IBS5); experiment: PfCDPK4 kinase inhibitors, biochemical, TCAMS library (AID 1159588; cut-off not given, nearly all actives have IC50 up to about 0.91 µM); conditions: recombinant PfCDPK4, Kinase-Glo ATP depletion luminescence
Chain of Calcium-dependent protein kinase 4 (Plasmodium falciparum (isolate 3D7)) (Q8IBS5 whole entry, looked up): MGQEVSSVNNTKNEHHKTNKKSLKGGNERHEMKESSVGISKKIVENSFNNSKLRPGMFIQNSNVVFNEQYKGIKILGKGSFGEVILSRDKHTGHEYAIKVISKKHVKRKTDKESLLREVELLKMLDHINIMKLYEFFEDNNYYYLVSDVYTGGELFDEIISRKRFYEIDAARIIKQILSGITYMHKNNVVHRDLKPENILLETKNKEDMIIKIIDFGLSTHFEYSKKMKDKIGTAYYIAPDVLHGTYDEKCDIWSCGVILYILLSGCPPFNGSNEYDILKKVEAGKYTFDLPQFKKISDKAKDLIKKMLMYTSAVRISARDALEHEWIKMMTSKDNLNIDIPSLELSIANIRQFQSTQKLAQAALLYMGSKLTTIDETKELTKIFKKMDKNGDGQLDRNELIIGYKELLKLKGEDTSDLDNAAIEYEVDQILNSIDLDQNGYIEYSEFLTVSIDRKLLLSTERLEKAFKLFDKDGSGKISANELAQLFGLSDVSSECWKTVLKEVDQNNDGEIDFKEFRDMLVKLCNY

Row | Compound | growth inhibition [1] | inhibition [2] | inhibition [3] [%] | growth inhibition [4] | outcome [5] | outcome [6] | outcome [7] | outcome [8]
1 | Cc1ccc(CN2CCCN(Cc3ccc(C(=O)Nc4ccc(Cl)cc4)cc3)CC2)s1 | 5% | 53% (active) | 3 | 85% (active) | inactive | inactive | inactive | inactive
2 | CN1CCCC(CN2CCN(Cc3ccc(-c4ccc(-c5nc6ccc(F)cc6[nH]5)s4)cc3)CC2)C1 (stereo not given) | 100% (active) | 73% (active) | -2 | 101% (active) | inactive | inactive | inactive | inactive
3 | COc1cc(Cc2cnc(N)nc2N)ccc1OCc1ccc(NC(C)=O)cc1 | 0% | 9% | -6 | 98% (active) | inactive | inactive | inactive | inactive
4 | O=C(Nc1ccc(Cl)cc1)c1ccc(CN2CCCN(Cc3cccc(Cl)c3)CC2)cc1 | 15% | 53% (active) | 1 | 96% (active) | inactive | inactive | inactive | inactive
5 | O=C(NCCN1CCCC1)c1ccc(-c2ccc(-c3nc4ccc(C(F)(F)F)cc4[nH]3)s2)cc1 | 65% (active) | 31% | 4 | 97% (active) | inactive | inactive | inactive | inactive
6 | CC(C)NCC(=O)Nc1cccc(C(=O)Nc2cccc(C(F)(F)F)c2)c1 | 89% (active) | 6% | 4 | 97% (active) | inactive | inactive | inactive | inactive
7 | O=C(CCCCCCc1ccccc1)Nc1ccc2nc3c(c(NCc4ccccc4)c2c1)CCCC3 | 98% (active) | 19% | -3 | 101% (active) | inactive | inactive | inactive | inactive
8 | O=C(Nc1ccc2ccccc2c1)N1CCC(NCc2cccc([N+](=O)[O-])c2)CC1 | -3% | -1% | 2 | 98% (active) | inactive | inactive | inactive | inactive
9 | CCCCc1ccc(-c2ccc3[nH]c(C)c(Br)c(=O)c3c2)cc1 | 97% (active) | -10% | -2 | 97% (active) | inactive | inactive | inactive | inactive
10 | Cc1cc(C)c(NC(=O)N2CCCN(CCCCCNC(=O)/C=C/c3ccc(Cl)c(Cl)c3)CC2)c(C)c1 | -1% | 12% | 3 | 91% (active) | inactive | inactive | inactive | inactive
11 | COc1cccc(C2CCN(CCN3CCC(CNC(=O)c4ccc(-c5ccc(C(F)(F)F)cc5)cc4)CC3)CC2)c1 | 42% | 41% | -2 | 100% (active) | inactive | inactive | inactive | inactive
12 | N#Cc1cc([N+](=O)[O-])ccc1-n1nc(C(N)=O)n(Cc2cccc(F)c2)c1=S | 100% (active) | 6% | -4 | 100% (active) | inactive | inactive | inactive | inactive
13 | COc1ccc2nccc([C@@H](O)CN3CCC(NCc4cc5ccccc5nn4)CC3)c2c1 | 16% | 5% | -1 | 94% (active) | inactive | inactive | inactive | inactive
14 | Cn1cc(Br)c(-c2cccc(Nc3ccnc4cc(-c5nccs5)ccc34)c2)n1 | 32% | 37% | -1 | 91% (active) | inactive | inactive | inactive | inactive
15 | CCN(CCNC(=O)Nc1cc(C(F)(F)F)cc(C(F)(F)F)c1)c1cccc(C)c1 | 100% (active) | -3% | 4 | 98% (active) | inactive | inactive | inactive | inactive
16 | CN1CCN(c2cccc(-c3nnc(-c4ccc(OCC(=O)NCc5cccc(C(F)(F)F)c5)c([N+](=O)[O-])c4)o3)c2)CC1 | 72% (active) | 25% | 2 | 90% (active) | inactive | inactive | inactive | inactive
17 | Nc1nc(Nc2cccc(Cl)c2)ncc1C(=O)NCc1ccncc1 | 29% | 3% | -5 | 98% (active) | inactive | inactive | inactive | inactive
18 | Cc1cccc2[nH]c(-c3ccc(-c4cccc(CN5CCCCC5)c4)s3)nc12 | 92% (active) | 11% | -2 | 100% (active) | inactive | inactive | inactive | inactive
19 | Cc1noc(-c2cccs2)c1C(=O)NC(C)c1cccc2ccccc12 (stereo not given) | 95% (active) | -2% | -4 | 97% (active) | inactive | inactive | inactive | inactive
20 | Cc1nc2ccc3ccc(CNc4ccc(C#N)cc4)cc3c2c(=O)[nH]1 | 56% (active) | 55% (active) | 8 | 84% (active) | inactive | inactive | inactive | inactive
